Records with an inconclusive call do not appear. Unmarked numbers belong to inactive results. The source made the active and inactive calls. Calls follow the shape of the dose curve; as a rule, active = well fitted curve in the direction sought with a large enough effect in the repeat runs; inconclusive = weak or mixed curves; inactive = no such curve, though single readings can be large; an effect the other way counts as inactive or inconclusive.
Assay: qHTS assay to identify small molecule agonists of the RXR signaling pathway - cell viability counter screen (AID 1159529); also: nearly all actives have a fitted effect of over 50% in size
Settings: RXR-alpha-bla HEK293T viability, CellTiter-Glo, 16 h; series mostly up to 76.8 µM; activity change, negative = cytotoxicity: at the top concentration
Method in brief: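 Cell viability is measured by CellTiter-Glo luminescence, 30 min at room temperature, in wells already read for beta-lactamase. Engineered HEK 293T cells (RXR-alpha-UAS-bla) are dosed 16 hr at 37 C. Tetraoctyl ammonium bromide serves as positive control.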
% is scaled to controls: 0 for no effect and ±100 for the full control effect; potency is read from the fitted curve at half-maximal effect.

| Compound | Potency | activity change, negative = cytotoxicity |
| --- | --- | --- |
| COc1cc(C(=O)NC2CCN(C)CC2)ccc1Nc1ncc2c(n1)N(C1CCCC1)CC(F)(F)C(=O)N2C | 31.8 µM (active) | – |
| CCCCCCNC(=O)n1cc(F)c(=O)[nH]c1=O | – | -2.71% [at 35.3 µM] |
| OCCN1CCN(CCCN2c3ccccc3Sc3ccc(Cl)cc32)CC1 | 16.9 µM (active) | – |
| C[C@@H]1CN(CCCn2c3ccccc3c3ccccc32)C[C@H](C)N1 | 23.9 µM (active) | – |
| c1csc(SSc2cccs2)c1 | 38.9 µM (active) | – |
| O=c1cc(-c2ccccc2)oc2cc(O)cc(O)c12 | – | -4.42% |
| C[C@@H](O[C@H]1OCCN(Cc2n[nH]c(=O)[nH]2)[C@H]1c1ccc(F)cc1)c1cc(C(F)(F)F)cc(C(F)(F)F)c1 | 19 µM (active) | – |
| O=C1c2ccccc2C(=O)c2c(O)c(O)cc(O)c21 | – | -18.1% |
| COC(=O)c1nc(Cl)c(Cl)nc1N | 13.4 µM (active) | – |
| CC(C)COCC(CN(Cc1ccccc1)c1ccccc1)N1CCCC1 (stereo not drawn) | 19 µM (active) | – |

Assay: qHTS assay to identify small molecule antagonists of the retinoid acid receptor (RAR) signaling pathway - cell viability counter screen (AID 1159551); also: nearly all actives have a fitted effect of over 35% in size
Settings: C3RL4 cells viability, ATP luminescence (CellTiter-Glo), 6 h; series mostly up to 92.4 µM; activity change, negative = cytotoxicity: at the top concentration
Method in brief: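 Cytotoxicity counter screen: ATP content quantified by CellTiter-Glo luminescence in C3RL4 cells treated 6 hr at 37 C with compound and retinol (1 uM final). Cells plated at 1,000/well and cultured overnight before dosing.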

| Compound | activity change, negative = cytotoxicity | Potency |
| --- | --- | --- |
| Brc1cc(Br)c(Oc2cc(Br)c(Br)cc2Br)cc1Br | 1.89% [at 42.5 µM] | – |
| C/C=C\C/C=C/CCCCCCCCOC(C)=O | 2.58% | – |
| O=C1Cc2ccccc2N1c1c(Cl)cccc1Cl | 1.87% | – |
| CN(C)CCC=C1c2ccccc2C=Cc2ccccc21 | -3.25% [at 42.5 µM] | – |
| CCCCCCCCC(CCCCCC)C(=O)O (stereo not drawn) | -0.955% | – |
| O=Cc1c2ccccc2c(Cl)c2ccccc12 | -0.409% [at 42.5 µM] | – |
| Clc1ccc(Nc2nnc(Cc3ccncc3)c3ccccc23)cc1 | 7.19% [at 42.5 µM] | – |
| O=[N+]([O-])c1ccc(O/N=C/c2cc(Br)c(O)c(Br)c2)c([N+](=O)[O-])c1 | -8.11% | – |
| O=C(CCCN1CC=C(n2c(=O)[nH]c3ccccc32)CC1)c1ccc(F)cc1 | 0.238% [at 42.5 µM] | – |
| C[C@@]12CCC[C@H]1[C@@H]1CC[C@H]3C[C@@H](O)CC[C@]3(C)[C@H]1CC2 | -4.18% [at 42.5 µM] | – |
| C[C@@H](CN(C)C)CN1c2ccccc2Sc2ccccc21 | -1.32% [at 42.5 µM] | – |
| CC/C=C1/OC(=O)c2ccccc21 | -0.01% | – |
| CN1CCCC(CC2c3ccccc3Sc3ccccc32)C1 (stereo not drawn) | -1.48% [at 42.5 µM] | – |
| Oc1c(I)cc(I)c2cccnc12 | 1.04% [at 42.5 µM] | – |
| CC(C)(O)c1ccc(CNC(=O)c2cccnc2Oc2ccc3nonc3c2)cc1 | 5.1% | – |
| CC(C)(C)CC(=O)OCC(=O)[C@@]1(O)CC[C@H]2[C@@H]3CCC4=CC(=O)C=C[C@]4(C)[C@H]3[C@@H](O)C[C@@]21C | -5.93% [at 42.5 µM] | – |
| Oc1ccc(Cl)c2cccnc12 | -8.97% [at 42.5 µM] | – |
| C=C(C)[C@@H]1CCC2=CCC[C@@H](C)[C@]2(C)C1 | -1.69% | – |
| Nc1ccc(N=Nc2ccccc2)c(N)c1 | -6.95% | – |
| CCC(C)COC(=O)CC(C)C (stereo not drawn) | -2.77% | – |
| CC1(CN2CCC(n3c(=O)[nH]c4ccccc43)CC2)OCc2ccccc2-n2cccc21 (stereo not drawn) | -6.98% [at 42.5 µM] | – |
| Cc1cccc(N(C)C(=S)Oc2ccc3c(c2)CCC3)c1 | 1.05% [at 42.5 µM] | – |
| CS(=O)(=O)c1ccc(-c2cn3ccccc3n2)cc1 | – | 11.9 µM (active) |
| C=C/C(C)=C/C/C=C(\C)CCC=C(C)C | 5.76% | – |
| C/C=C(/C(=C/C)c1ccc(O)cc1)c1ccc(O)cc1 | -3.2% [at 42.5 µM] | – |

Assay: qHTS assay to identify small molecule antagonists of the retinoic acid receptor (RAR) signaling pathway (AID 1159552; also: nearly all actives have a fitted effect of over 50% in size)
Settings: C3RL4 RARE luciferase reporter, retinol-stimulated, 6 h; series mostly up to 92.4 µM; activity, negative = inhibition: at the top concentration
Method in brief: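 Quantitative HTS in C3RL4 RARE-luciferase reporter cells. Compounds were added with 1 uM (final) retinol; luminescence was read after 6 hr.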

| Compound | Potency | activity, negative = inhibition |
| --- | --- | --- |
| COc1cc(C(=O)NC2CCN(C)CC2)ccc1Nc1ncc2c(n1)N(C1CCCC1)CC(F)(F)C(=O)N2C | 2.5 µM (active) | – |
| CCCCCCNC(=O)n1cc(F)c(=O)[nH]c1=O | – | -11.8% [at 42.5 µM] |
| O=C1Cc2ccccc2N1c1c(Cl)cccc1Cl | – | 3% |
| OCCN1CCN(CCCN2c3ccccc3Sc3ccc(Cl)cc32)CC1 | 29.8 µM (active) | – |
| C[C@@H]1CN(CCCn2c3ccccc3c3ccccc32)C[C@H](C)N1 | 33.5 µM (active) | – |
| O=Cc1c2ccccc2c(Cl)c2ccccc12 | – | 8.31% [at 42.5 µM] |
| Clc1ccc(Nc2nnc(Cc3ccncc3)c3ccccc23)cc1 | – | -23.8% [at 42.5 µM] |
| Oc1cccc(O)c1O | – | -11.9% |
| c1csc(SSc2cccs2)c1 | 9.69 µM (active) | – |
| C[C@@]12CCC[C@H]1[C@@H]1CC[C@H]3C[C@@H](O)CC[C@]3(C)[C@H]1CC2 | – | 52.3% [at 42.5 µM] |
| CC/C=C1/OC(=O)c2ccccc21 | – | 61% |
| O=c1cc(-c2ccccc2)oc2cc(O)cc(O)c12 | – | -79.8% |
| Brc1cc2ccccc2c2ccccc12 | – | -1.53% |
| CC(C)(C)CC(=O)OCC(=O)[C@@]1(O)CC[C@H]2[C@@H]3CCC4=CC(=O)C=C[C@]4(C)[C@H]3[C@@H](O)C[C@@]21C | 33.5 µM (active) | – |
| Oc1ccc(Cl)c2cccnc12 | – | 156% [at 42.5 µM] |
| C[C@@H](O[C@H]1OCCN(Cc2n[nH]c(=O)[nH]2)[C@H]1c1ccc(F)cc1)c1cc(C(F)(F)F)cc(C(F)(F)F)c1 | 26.6 µM (active) | – |
| C=C(C)[C@@H]1CCC2=CCC[C@@H](C)[C@]2(C)C1 | – | -3.41% |
| Nc1ccc(N=Nc2ccccc2)c(N)c1 | – | 37.9% |
| CCC(C)COC(=O)CC(C)C (stereo not drawn) | – | -9.8% |
| Cc1cccc(N(C)C(=S)Oc2ccc3c(c2)CCC3)c1 | – | 20.5% [at 42.5 µM] |
| CS(=O)(=O)c1ccc(-c2cn3ccccc3n2)cc1 | – | -121% [at 42.5 µM] |
| Nc1nc2ccc([N+](=O)[O-])cc2s1 | – | 36.6% |
| COC(=O)c1nc(Cl)c(Cl)nc1N | 11.9 µM (active) | – |

From PubChem BioAssay (Tox21)
